Consider 17 compounds from PubChem BioAssay (NCATS).

Structures are written as SMILES. Inconclusive results are not listed. A number with no mark means an inactive call. The call rests on the fitted dose curve; in most records, active means well fitted curve in either direction with a large enough effect (not every such curve was filed as active); inconclusive means small, poorly fitted or top-dose-only effect, or another doubt; inactive means flat fitted curve, though single readings scatter.
On the % scale 0 is the no-effect control and ±100 the full control effect.

The assay is described as follows: AP1 Signaling Pathway (AID 357).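 Further: ME-180 reporter cells stimulated with EGF at its EC50 level.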 To be noted: ME-180 (cervical carcinoma) AP-1-bla reporter, EGF-induced, beta-lactamase ratio, 5 h; at 17.2 µM (top of the series) unless noted. An outline of the steps: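 A ratiometric CCF4 readout (405 nm excitation; 460 and 530 nm emission) quantified AP-1-driven beta-lactamase in ME-180 cells after 5 h with compound and EC50 EGF; AC50 values were derived for activators and inhibitors.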
Consider `COc1ccccc1C1/C(=C(/O)c2ccc(C)cc2)C(=O)C(=O)N1CCN1CCOCC1` (configuration not stated), for which the activity change, negative = inhibition was -9.75%.
The same measure for `CN1CCc2c(n(CC(O)CN3C(=O)c4ccccc4S3(=O)=O)c3ccccc23)C1=O` (configuration not stated): 27.1%.
As to `COc1ccc(CN(C)CCc2ccccn2)c(OC)c1OC`, the activity change, negative = inhibition is -14.2%.
The result for `CCN(CC)S(=O)(=O)c1ccc2c(c1)c(C(=O)O)cn2C` reads -6.47%; that for `N#Cc1nc(-c2ccc(F)cc2)oc1N1CCCC1`, 0.0908%.
The result for `Cc1nc(SCC(=O)Nc2ccc3c(c2)OCO3)c(C#N)c2c1CCCC2` reads -14.5%; that for `CC1(C)Cc2ccccc2-c2c1c(=O)n(-c1ccccc1)c1nnnn21`, -13.7%.
With `O=C(Nc1ccccn1)c1ccc(=O)[nH]n1`, the activity change, negative = inhibition is -7.67%.
In the case of `CCSc1nnc(NC(=O)NCC(F)(F)F)s1`, the activity change, negative = inhibition is 7.55%.
Regarding `CCOc1ccc2nc(NC(NC(C)=O)(C(=O)OC)C(F)(F)F)sc2c1` (configuration not stated), the activity change, negative = inhibition is 5.71%.
The result for `CCSc1nc(N)c2c3c(sc2n1)CCC3` reads -12.5%.
The same measure for `COc1ccccc1C1(CC(=O)N2CCOCC2)CCOC(C(C)C)C1` (configuration not stated): 3.63%; for `O=CNC(=O)c1ccccc1C(=O)O`: -3.37%.
The same measure for `CCOC(=O)c1c(C)n(C)c2ccc(OC)c(NC(=O)c3cccs3)c12`: -7.29%.
On to `CCOC(=O)c1ccc(NC(=O)COc2ccccc2OC)cc1`, for which the activity change, negative = inhibition was -16.3%.
As to `CCCCn1c2nc3ccccc3nc2c2c(=O)n(CC(C)C)cnc21`, the activity change, negative = inhibition was -1.88%.
The same measure for `CCCSc1nc(C)c(CC(=O)OCC)c(=O)[nH]1`: -4.57%.
